Results from PubChem BioAssay (NCATS).
Records with an inconclusive call do not appear. Where a call stands in place of a potency, no number is given. Calls of active or inactive are those of the source. Calls follow the shape of the dose curve; as a rule, active = well fitted inhibition curve with a large enough effect; inconclusive = small, poorly fitted or top-dose-only effect; inactive = no such curve, though single readings can be large or run the other way. Where a SMILES comes first, the peptide text is derived from it. [ ]: non-standard residue; d: D form. ξ: configuration not given here. ξPhe(βξ-Me) = CC(c1ccccc1)C(N)C(=O)O; GABA = NCCCC(=O)O

Assays:
[1] = system: Zika virus NS2B-NS3 protease (unlinked complex); test: Primary screen GU Rhodamine qHTS for Zika virus inhibitors: Unlinked NS2B-NS3 protease assay (AID 1347159); also: nearly all actives have a fitted effect of over 60% in size
Method in brief: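 A qHTS format was used, with compound concentrations ranging up to 114 microM. Each compound was preincubated with 25 nM NS2B-NS3 protease, and the substrate was then added at 1.5 microM. Curves were fitted with a 4-parameter Hill model.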

[2] = system: Zika virus NS2B-NS3 protease (linked construct); test: Primary screen NINDS Rhodamine qHTS for Zika virus inhibitors (AID 1347160); also: nearly all actives have a fitted effect of over 55% in size
Method in brief: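 Kinetic fluorescence (Ex 480 nm, Em 540 nm) over 15 min with 1.5 microM Rhodamine110 peptide and 25 nM linked protease.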

| SMILES | Potency [1] | Potency [2] |
| --- | --- | --- |
| Nc1ccc(/C=C/C(=O)NCc2cc3cc(-c4ccc(C(=O)N5CCC(F)(F)CC5)cc4)cc(-c4ccc(F)cc4)c3o2)cn1 | inactive | inactive |
| C=C1CCC[C@]2(C)CC[C@@H](C(=C)C(=O)O)[C@H](O)[C@@H]12 | inactive | inactive |
| CC/C=C\[C@H](O)[C@H](O)C1=C(C)C(=O)[C@]2(O1)C(=O)N[C@@](OC)(C(=O)c1ccccc1)[C@@H]2O | inactive | inactive |
| CC[C@]12C=CCN3CC[C@@]4(c5cc([C@@]6(C(=O)OC)C[C@H]7C[C@@H](C(C)(F)F)CN(Cc8c6[nH]c6ccccc86)C7)c(OC)cc5N(C)[C@H]4[C@@](O)(C(=O)OC)[C@@H]1OC(C)=O)[C@@H]32 | inactive | inactive |
| CC(C)C(=O)OC[C@H]1O[C@H](O[C@H]2O[C@H](CO)[C@@H](O)[C@H](O)[C@H]2O)[C@H](O)[C@@H](O)[C@@H]1O | inactive | inactive |
| COc1c(/C=C/C(C)(C)O)ccc2c1C(=O)OCc1cc(C)cc(O)c1O2 | inactive | inactive |
| COC(=O)C1=COC(O[C@@H]2O[C@H](CO)[C@@H](O)[C@H](O)[C@H]2O)[C@H]2[C@@H]1[C@H](OC(=O)CCc1ccc(O)cc1)C[C@]2(C)O (some centres not stated) | inactive | inactive |
| Cc1nc(C)c(-c2ccc(C3CCC(CC(=O)O)CC3)cc2)nc1C(N)=O (configuration not stated) | inactive | inactive |
| CN(C)CCCCC(=O)Nc1ccc(NC(=S)NC(=O)c2ccc(C(C)(C)C)cc2)cc1 | inactive | inactive |
| CC1NC(=O)CCCNC(=O)C(Cc2c[nH]c3ccccc23)NC(=O)C(C)NC(=O)C(C(C)C)NC(=O)C(C(C)c2ccccc2)NC(=O)C(C(C)C)NC1=O (stereo not drawn) (cyclo([GABA]AV[ξPhe(βξ-Me)]VAW); configuration not given here) | inactive | inactive |
| CC(=O)O[C@@](C)(C(=O)/C=C/C(C)(C)O)[C@H]1[C@H](O)C[C@@]2(C)[C@@H]3CC=C4[C@@H](C=C(O)C(=O)C4(C)C)[C@]3(C)C(=O)C[C@]12C | inactive | inactive |
